Assay results as given in the supplement of paper PMC6555819.

Tests used:
Experiment in all cases: PBM binding z-score (relative to random genomic background probes); higher = stronger binding; sequences stand for … in GC…GCGATTGACAGCGTAGAATGAAGG
[1] = tested on: FXR:RXRa (NR concentration 270 nM, RXRa partner concentration 90 nM)
Summary of the method: (§1)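 Custom Agilent 4×180K protein-binding microarrays carried double-stranded probes, each with a 34-nt variable region. These regions held direct-repeat seeds, single-nucleotide variants, half-site ablations and random human genomic background sequences. Ligand-free nuclear receptor dimers were incubated on the arrays for 1 h, antibodies against each partner (one per run) detected binding, and scanned fluorescence was regression-normalized. Binding z-scores take the random background probes as reference.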

[2] = tested on: LXRa:RXRa (NR concentration 270 nM, RXRa partner concentration 90 nM)
Summary of the method: as §1

[3] = tested on: LXRa homodimer (NR concentration 270 nM)
Summary of the method: as §1

[4] = tested on: LXRb:RXRa (NR concentration 270 nM, RXRa partner concentration 90 nM)
Summary of the method: as §1

[5] = tested on: LXRb homodimer (NR concentration 270 nM)
Summary of the method: as §1

[6] = tested on: PPARa:RXRa (NR concentration 270 nM, RXRa partner concentration 90 nM)
Summary of the method: as §1

[7] = tested on: PPARg:RXRa (NR concentration 180 nM, RXRa partner concentration 90 nM)
Summary of the method: as §1

[8] = tested on: PPARg:RXRa 270nM:90nM, anti-RXR (NR concentration 270 nM, RXRa partner concentration 90 nM)
Summary of the method: as §1

[9] = tested on: PPARg:RXRa 30nM:10nM, anti-RXR (NR concentration 30 nM, RXRa partner concentration 10 nM)
Summary of the method: as §1

[10] = tested on: PPARg:RXRa 90nM:30nM, anti-RXR (NR concentration 90 nM, RXRa partner concentration 30 nM)
Summary of the method: as §1

[11] = tested on: PPARg:RXRa DBDmut IVT, anti-RXR (DBD mutation: RXRa K156A/R161A, NR concentration 270 nM, RXRa partner concentration 90 nM)
Summary of the method: as §1

[12] = tested on: PPARg:RXRa IVT, anti-PPARg (NR concentration 270 nM, RXRa partner concentration 90 nM)
Summary of the method: as §1

[13] = tested on: PPARg DBDmut:RXRa IVT, anti-PPARg (DBD mutation: PPARg1 K132A/R137A, NR concentration 270 nM, RXRa partner concentration 90 nM)
Summary of the method: as §1

[14] = tested on: PPARg DBDmut IVT, anti-PPARg (DBD mutation: PPARg1 K132A/R137A, NR concentration 270 nM)
Summary of the method: as §1

[15] = tested on: PPARg homodimer (NR concentration 180 nM)
Summary of the method: as §1

[16] = tested on: PXR:RXRa (NR concentration 270 nM, RXRa partner concentration 90 nM)
Summary of the method: as §1

[17] = tested on: PXR homodimer (NR concentration 270 nM)
Summary of the method: as §1

[18] = tested on: RARa:RXR (NR concentration 270 nM, RXRa partner concentration 90 nM)
Summary of the method: as §1

[19] = tested on: RARa homodimer (NR concentration 270 nM)
Summary of the method: as §1

[20] = tested on: RARb:RXRa (NR concentration 270 nM, RXRa partner concentration 90 nM)
Summary of the method: as §1

Row | Sequence | PBM binding z-score [1] | PBM binding z-score [2] | PBM binding z-score [3] | PBM binding z-score [4] | PBM binding z-score [5] | PBM binding z-score [6] | PBM binding z-score [7] | PBM binding z-score [8] | PBM binding z-score [9] | PBM binding z-score [10] | PBM binding z-score [11] | PBM binding z-score [12] | PBM binding z-score [13] | PBM binding z-score [14] | PBM binding z-score [15] | PBM binding z-score [16] | PBM binding z-score [17] | PBM binding z-score [18] | PBM binding z-score [19] | PBM binding z-score [20]
1 | AGAATGAGGTTATTCGTAGATCAGGGAAGAAAGT | 2.59 | 2.61 | 0.0908 | 1.87 | -0.0255 | 3.43 | 1.64 | 1.83 | 0.552 | 1.2 | 2.54 | 2.22 | 0.846 | 0.521 | 0.454 | 1.44 | 0.494 | 1.98 | 0.0936 | 1.36
2 | CGTCCAAGGTCAGCACGTCAGTGAAAGCGACGTG | 5.32 | 3.11 | -0.0642 | 2.37 | -0.16 | 4.23 | 2.38 | 2.91 | 0.448 | 1.36 | 2.18 | 2.13 | 0.0717 | 0.0669 | 1.85 | 2.31 | 0.247 | 3.39 | 0.134 | 4.89
3 | CCTGCTACGTCAATGGTCAGCTAAAGCAGCTCGC | -0.5 | -0.409 | -0.45 | -0.531 | -0.36 | -0.295 | -0.37 | -0.498 | -0.833 | -0.566 | 0.218 | -0.566 | -1.15 | -0.483 | -0.41 | -0.469 | -0.413 | -0.14 | -0.629 | 0.0938
4 | GCTATTAGTTGAAAGGGCAACAGAATGATTCTCG | 0.533 | 0.675 | 0.402 | 0.947 | -0.00324 | 2.47 | 3.11 | 4.2 | 2.77 | 4.54 | 0.52 | 1.11 | 0.63 | 0.276 | 1.36 | 0.774 | 0.784 | 1.47 | 1.15 | 2.09
5 | TCGAGTAGGTTAGTCGAGGCATTCAGCCAACATA | 0.165 | -0.288 | -0.432 | -0.531 | -1.3 | 0.172 | -0.115 | 0.522 | 0.735 | 0.72 | 1.97 | 1.28 | -0.938 | -0.136 | 0.168 | -0.24 | -0.481 | 0.0963 | -0.326 | -0.133
6 | CCTACTGGGCCAAGTTCATTGATCAGTCAAAGCA | 0.51 | 0.916 | 0.751 | 0.634 | -0.712 | 1.83 | 1.24 | 2.02 | 0.309 | 1.6 | 3.93 | 3.54 | 0.0503 | -0.432 | 1.19 | 2.85 | 3.64 | 0.935 | 0.262 | 1.88
7 | ATCTCTAGGTAAGACTCAGTTCAGTTAAGAACGC | 0.593 | 0.555 | 0.553 | 0.321 | 1.02 | 0.229 | 0.0463 | 0.424 | 0.445 | 0.237 | 2.13 | 1.36 | 0.719 | 0.801 | 1.1 | 1.11 | 1.83 | 0.499 | 1.6 | 0.431
8 | TGTCAAAGTTCAAAGGTAACCTAAGTATCCACAC | 7.3 | 6.43 | 4.99 | 5.02 | 2.06 | 6.03 | 8.74 | 7.74 | 5.57 | 7.47 | 0.886 | 4.82 | 1.02 | 0.289 | 3 | 5.7 | 4.14 | 6.39 | 1.28 | 5.09
9 | CGTCCAAGGTCAAAGGTCAGTGATGAGATGACGG | 8.34 | 6.88 | 3.97 | 6.55 | 2.01 | 7.15 | 10.7 | 8.75 | 8.43 | 9.31 | 4.14 | 5.89 | 0.972 | 0.974 | 3.97 | 6.83 | 1.94 | 8.65 | 1.61 | 6
10 | GAAACGAGGGCAAAGTTGATAGCATCTGTCGACG | 1.38 | 1.27 | -0.429 | 1.02 | -0.45 | 4.4 | 7.78 | 7.51 | 7.45 | 8.19 | 5.26 | 5.32 | 0.311 | 0.0519 | 0.722 | 1.32 | 0.236 | 1.98 | 0.209 | 2.38
11 | CCTGCTAGGTCAATGGTCCGCTAAAGCAGCTCGC | 2.77 | 2.19 | -0.135 | 1.19 | -0.102 | 2.6 | 2.12 | 2.94 | 0.46 | 1.87 | 4.03 | 3.49 | -0.758 | -0.248 | 0.967 | 0.521 | -0.206 | 1.27 | -0.566 | 3.68
12 | GCGACGGGGGCATCAGCAGGTTACCATAACTTAA | 2.95 | 3.18 | 0.557 | 5.21 | 8.02 | 4.19 | 2.48 | 3.35 | 1.55 | 2.59 | 1.76 | 4.14 | 7.32 | 9.29 | 1.83 | 3.29 | 0.826 | 3.42 | -0.447 | 3.16
13 | ACTATTATTTGACTTAGGGCAACCGATACGACGC | 0.71 | 0.925 | 1.54 | 0.685 | 1.46 | 0.557 | 1.15 | 0.779 | 0.924 | 0.948 | 0.814 | 0.633 | 1.79 | 2.46 | 2.16 | 0.502 | 1.69 | 0.728 | 3.4 | 1.21
14 | TAGCCTAGGTCATTGGCCAGTATACCACGCGAAC | 4.93 | 3.34 | 0.738 | 2.61 | 0.254 | 3.41 | 2.4 | 2.49 | 0.453 | 1.44 | 1.38 | 2.72 | 0.244 | -0.771 | 1.49 | 1.56 | -0.368 | 2.16 | -0.259 | 3.57
15 | GCTAGCAGGCCATTTGGGTCACTCTATGACGGGC | 0.0268 | -0.16 | -0.53 | -0.351 | -0.817 | 0.925 | 0.594 | 0.327 | -0.547 | -0.167 | 2.04 | 2.04 | -0.319 | -0.713 | -0.345 | 0.138 | -0.0419 | 0.546 | -0.641 | 1.27
